# Out of some 48,000 compounds screened, about 13,000 (27%) showed an effect of 50% or more. The list shows a part of the results.
# Test system: Wolbachia pipientis
# Assay: Anti-Wolbachia Cell-Based Screen
# Assay type: functional
# Set-up: scale not given: in the data most compounds retested in dose-response had high values
# Settings: 5 µM
row,SMILES,Percent Effect [%]
1,CNC(=O)CNC(=O)c1ccc(-c2scnc2C)nc1,75.09
2,CNC(=O)[C@H]1C[C@@H]2CCN(CCc3ccccc3)C[C@@H]2O1.O=C(O)C(F)(F)F,-33.06
3,COc1cc2c(cc1OC)C(=O)C(Sc1nnnn1C)C2 (stereo unspecified),95.35
4,CC(=O)N1Cc2ccccc2C[C@H]1C(=O)N(C)CCc1ccccn1,-17.28
5,CC(C)[C@H](NC(=O)NC1CCS(=O)(=O)C1)C(=O)Nc1cccnc1 (stereo partly specified),9.774
6,CN1CCN(C[C@@H]2OC[C@H]3CN(Cc4cccc(F)c4)CC[C@H]32)CC1.O=C(O)C(F)(F)F.O=C(O)C(F)(F)F.O=C(O)C(F)(F)F,-7.407
7,CC(C)Cn1ncc2cc(C(=O)N(C)CCc3ccccc3)cnc21,7.152
8,Cc1nn(C)c(C)c1NC(=O)CN1CCOC(Cn2cccn2)C1 (stereo unspecified),-5.215
9,Cc1ccc(CN2CCCC3(COCCN(Cc4c[nH]nn4)C3)C2)s1.O=C(O)C(F)(F)F.O=C(O)C(F)(F)F (stereo unspecified),-11.68
10,COc1cc(N2CCCC(c3nccn3Cc3cscn3)C2)nc(N)n1 (stereo unspecified),2.098
11,O=C(NCCCOc1cccnc1)c1cn(CCc2ccccc2)nn1,-0.6541
12,Cc1nn(C)c(C)c1CCn1cncc1-c1ccc2c(c1)CC(C)N2C.Cl (stereo unspecified),101.8
13,COc1cccc(CN2CCCCCC2c2cccc(C)c2)c1O (stereo unspecified),-3.31
14,COCCN1CCCC(O)(CN2CCN(c3ncccc3C)CC2)C1=O (stereo unspecified),-16.41
15,CCc1ccc(C(=O)N2CCCC2c2c(C)nn(C)c2OC)o1 (stereo unspecified),54.64
16,CC(NCc1ccccc1Cl)c1ccc2[nH]c(=O)[nH]c2c1 (stereo unspecified),97.6
17,CC1(C(N)=O)CN(CC2CCOCC2)CCO1 (stereo unspecified),88.24
18,CN(Cc1cn2c(n1)CN(C(N)=O)CC2)Cc1ccco1,9.855
19,COc1cccc(CNC(=O)C(C)N2CC(n3nc(C)cc3C)C2)c1 (stereo unspecified),-5.224
20,CC(C)(C)c1cnc(CN2CCC(NC(=O)Nc3ccccc3)CC2)o1,8.013
21,N#Cc1cc(F)ccc1NCC1CCN(S(=O)(=O)C(F)F)CC1,-12.01
22,CC(=O)N1CCCCC1c1cc(CO)[nH]n1 (stereo unspecified),-3.311
23,c1cnn(CC2CN(Cc3csc(-c4ccsc4)n3)CCO2)c1 (stereo unspecified),-6.772
24,Cl.Cl.Cn1cnc2c(N3CCCC3)nc(C3CCNCC3)cc21,-10.47
25,c1cncc(OCc2nc(C3CC3)nn2-c2ccc3c(c2)OCCO3)c1,1.227
26,CSCCC1c2nc[nH]c2CCN1Cc1cncn1C (stereo unspecified),-0.6967

row,SMILES,Percent Effect [%]
1,CS(=O)(=O)c1ccc(OCCNCc2cccc(Cl)c2)cc1,6.711
2,Cc1noc(C2CCN(C(=O)CCNc3ncccn3)CC2)n1,14.51
3,O=C(CSc1ccc2c(c1)OCCO2)NS(=O)(=O)c1cccs1,5.144
4,Cc1cc(C)n(CC2CCCN2C(=O)c2cccnc2N(C)C)n1 (stereo unspecified),118
5,CS(=O)(=O)N1C[C@@H](C(=O)Nc2cnccn2)C[C@H]2OCC[C@H]21,-10.64
6,CC(=O)CCC(=O)N1CCC2(CC1)N=C(CCC(C)C)NC2=O,-5.676
7,COCC1CN(C(=O)Cc2ccc(F)cc2)Cc2ccnn2C1 (stereo unspecified),27.63
8,Cc1c[nH]nc1C1CN(Cc2cnn(-c3ccccc3C(=O)O)c2)C1,143.7
9,Cl.Cl.O=C([C@@H]1CSCN1)N1CCC2(CC1)CNCc1ccccc12,-5.878
10,COc1ccc(-c2c(C)nn3c(=N)c(C#N)n[nH]c23)cc1,88.05
11,CCOc1ccccc1C(CC(=O)Nc1ccc(C)cn1)NC(C)=O (stereo unspecified),-11.24
12,CC1CCN(CCCNC(=O)Nc2cc3c(cc2Br)OCCO3)CC1,-0.7212
13,O=C(Cc1ccc(F)cc1)NCCc1ccoc1,13.31
14,Cc1nn(C)c(C)c1CCC(=O)N1CC(c2cccnc2)C1,23.02
15,CCN(C)Cc1n[nH]c(=O)n1-c1ccc(C)c(C)c1,100.3
16,O=C(c1cscn1)N1CCC2(CC1)CCN(S(=O)(=O)c1ccccc1)C2,-2.013
17,Cc1ncc2c(n1)CCCC2NC(=O)c1ccc(Cn2cccn2)cc1 (stereo unspecified),102.9
18,O=C(CN1CCc2c(ncn2C2CC2)C1)NC1CC1,-2.463
19,CCN1CCN(C2(C(=O)NC3CCCC3)Cc3ccccc3C2)CC1,34.09
20,COc1cc2c(cc1OC)S(=O)(=O)N(Cc1cccc(C)c1)C2=O,-2.103
21,COc1ccccc1CN(Cc1cccc(C)c1)C(=O)[C@@H](N)CC(=O)O,3.134
22,COCC(=O)N1Cc2nccn2CC(COc2cccnc2)C1 (stereo unspecified),115.8
23,COc1cccc(-c2noc(C3CCN(Cc4ccccc4C)C3)n2)c1.Cl (stereo unspecified),79.37
24,Cc1cc(C2CCCN2CCCS(=O)(=O)c2ccccc2)no1 (stereo unspecified),-10.32
25,O=C(c1ccccn1)N1CC(S(=O)(=O)c2ccc(Cl)cc2)C1,113.3
26,Cc1cccc(CN2CCC3(CCCN(C(=O)c4ccoc4)C3)C2=O)n1.O=C(O)C(F)(F)F (stereo unspecified),1.474

row,SMILES,Percent Effect [%]
1,CCn1nc(CC(C)C)cc1C(=O)N1CCOCC(O)C1 (stereo unspecified),14.61
2,COCCOCc1cccc(NC(=O)N2CCCC2c2ccncc2)c1 (stereo unspecified),1.869
3,CC[C@@]1(O)CCN(c2ncc(Cl)cc2C(F)(F)F)C[C@H]1O,-3.293
4,CC(C)N(C)C(=O)C1=NOC2(CCN(C(=O)c3cccn3C)C2)C1 (stereo unspecified),84.53
5,CC(CCc1ccc(O)cc1)NC1CCN(C(=O)C(C)C)CC1 (stereo unspecified),2.314
6,CCCOc1ccc2c(c1)OCC(C(=O)NC(C)Cn1cccn1)=C2 (stereo unspecified),18.55
7,Cn1c(=O)[nH]c(=O)n2c(CC(=O)Nc3ccccc3)cnc12,114.1
8,CCOCC1CN(Cc2ccoc2)Cc2cn(CC3CC3)nc21 (stereo unspecified),25.6
9,CC(NC(=O)CCCOc1ccccc1)c1nnc2n1CCCCC2 (stereo unspecified),-1.101
10,Cc1nn(CCC#N)c(C)c1CCC(=O)N(C)C.Cl,11.54
11,O=C(NC1CCCC1)[C@H]1C[C@H]2OCC[C@H]2N(Cc2ccoc2)C1.O=C(O)C(F)(F)F,13.19
12,C=Cn1ncc(CN2C[C@@H]3C[C@@H](O)CN3C[C@@H]2Cc2ccccc2)c1C,135.2
13,Clc1cncc(NCc2cccc(COC3CCOCC3)c2)n1,-1.49
14,CC(C)c1nc(C2CCCN2CC(=O)Nc2ccc(Cl)cn2)no1 (stereo unspecified),-4.076
15,O=C(c1cnc(Nc2ccccc2)nc1)N1CCC2(CCNCC2)CC1,2.873
16,CC(C)C1CN(c2cnccn2)CCC(=O)N1Cc1ccc(F)cc1 (stereo unspecified),-0.3567
17,Cc1nc(O)c2c(n1)CCN(Cc1cc(C)sc1C)CC2,92.9
18,Cn1cc(CN2CCCC3(CCCN3S(C)(=O)=O)C2)cn1.O=C(O)C(F)(F)F (stereo unspecified),1.436
19,CCc1[nH]ncc1C(=O)N1CCN(c2nc(C)cc(OC)n2)CC1,-4.996
20,O=C(CCc1ccsc1)Nc1cnccc1O,9.927
21,CN(Cc1noc(C2CC2)n1)C1CCCN(c2cccnn2)C1 (stereo unspecified),100.2
22,CS(=O)(=O)N1CCc2ncc(CNC(=O)C3CCC3)n2CC1,95.01
23,CO[C@@H]1CO[C@@]2(CCCN(C(=O)N3CCCC3)C2)C1,89.36
24,Cc1cc(C)c(C(=O)NC2CCCc3nc(N(C)C)ncc32)cc1C (stereo unspecified),-4.078
25,COc1cc(C(=O)NCc2cc(N3CCOCC3)ncn2)ccn1,5.956
26,Cc1occc1C(=O)N1CCC(C(O)c2ccc(Cl)cc2)CC1 (stereo unspecified),-7.182

row,SMILES,Percent Effect [%]
1,Cn1c(CO)cnc1SC(C(=O)NC1CC1)c1ccccc1 (stereo unspecified),-13.82
2,CN(Cc1ccco1)C(=O)CN1CCOC(Cn2cccn2)C1 (stereo unspecified),126.4
3,O=C1NC2(Cc3ccccc31)CN(CC1CCOCC1)C2,125.6
4,CCc1ncc2c(n1)CN(C(=O)CNC(=O)C(C)C)C2,-10.3
5,Cc1cc(C)cc(OCCC(=O)NC2CC(=O)N(C)C2)c1 (stereo unspecified),-4.77
6,O=C(CCc1ccncc1)Nc1ccc(OCC2CCOCC2)cc1,5.919
7,CN(C(=O)c1cccc(C(=O)NCC(F)(F)F)c1)c1ccccc1,-5.375
8,CNc1nc(N2CCN(C)C(CCO)C2)nc2c1CCC2 (stereo unspecified),-12.86
9,Fc1ccc(CN2CCCN(Cc3cscn3)CC2)cc1,-1.277
10,N#Cc1cccc(CN2CCCC2Cn2cncn2)c1 (stereo unspecified),-16.52
11,c1nnc(Nc2cncc(C3CCCN3CC3CC3)n2)s1 (stereo unspecified),143.4
12,Cc1cnn(CC2CCCN2Cc2nnc(C(C)C)o2)c1 (stereo unspecified),94.36
13,O=C(C1CC1)N1CCc2c(ncnc2NCCc2nc3c(s2)CCC3)C1,7.369
14,CC(C)=CCNC1CCCN(c2ccc(C)nn2)C1 (stereo unspecified),-19.9
15,CC(C)c1nnc(NC(=O)CCc2cc(F)ccc2F)[nH]1,-72.05
16,CC(=O)Nc1cccc2c1ccn2CC(=O)Nc1n[nH]c(CC(C)C)n1,102.1
17,COc1ccc2nnc(CCCC(=O)Nc3nc4c(s3)CCC4)n2n1,114
18,Cn1ccnc1CNc1ccc(F)c(N2CCCS2(=O)=O)c1,0.7519
19,CCS(=O)(=O)NCCN1CCN(C(C#N)c2ccccc2)CC1 (stereo unspecified),106.3
20,CN(C)c1nccc(NCc2cc(-c3ccco3)n[nH]2)n1,126.3
21,O=C(Cn1ccc2ccccc21)NCc1cc(N2CCOCC2)ncn1,-2.844
22,O=C1CC2(CCN(C(=O)c3ccccn3)CC2)Oc2c(Br)cc(Br)cc21,106.1
23,CC(=O)Nc1nc(C(=O)NCCOc2ccccc2)cs1,-21.48
